The source made the active and inactive calls.
How the values were obtained:
[1] = E. coli DRC41 culture turbidity changes, primary screen, E. coli filamentation inducer project, strain DRC41, OD650, 48 h (AID 1152);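 note: E. coli MC1000 strain DRC41 lacking acrAB efflux pump and sulA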; details: E. coli DRC41 (acrAB sulA), higher = more signal, called active from +8 up or from −8 down
[2] = small-molecule binders of probe aLefty1, primary screen, biochemical, small-molecule microarray, 635/667 nm fluorescence (AID 1153); details: higher = more signal;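 note: score merges spot fluorescence with signal-to-noise ratio from the scanned slide images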
[3] = PSAC antagonists in infected red cells, primary screen, cell-based, P. falciparum Indochina, OD700, 1 h (AID 1154); details: P. falciparum Indochina infected RBC osmotic lysis, higher = more signal, called active from +8 up or from −8 down
[4] = PSAC antagonists in infected red cells, primary screen, cell-based, P. falciparum Indochina, OD700, 2 h (AID 1155);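 note: lysis reports solute entry through the parasite surface anion channel PSAC; channel blockers reduce lysis of infected cells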; details: P. falciparum Indochina infected erythrocytes, osmotic lysis OD700; higher = more signal, called active from +8 up or from −8 down
[5] = osmotic lysis modulators in infected erythrocytes, primary screen, PSAC antagonist project, cell-based, P. falciparum Indochina, OD700, 3 h (AID 1156); details: higher = more signal, called active from +8 up or from −8 down
[6] = PSAC antagonists in infected red cells, primary screen, cell-based, P. falciparum Indochina, OD700, 18 h (AID 1157); details: P. falciparum Indochina infected erythrocytes, osmotic lysis OD700, 18 h; higher = more signal, called active from +8 up or from −8 down
[7] = modulators of S6 phosphorylation in cells, primary screen, cell-based, A549, cytoblot, luminescence, serum-stimulated (AID 1158); details: A549 phospho-S6 cytoblot, 5 h, higher = more signal;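 note: serum-stimulated A549 lung adenocarcinoma cells; signal is phosphorylated S6 detected by cytoblot immunostaining with HRP secondary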
[8] = biological target: NADPH oxidase 2 (Homo sapiens) (UniProt P04839); test: NOX2-dependent H2O2 signal modulators, primary screen, NOX inhibitor project, cell-based, HEK293-NOX2, PMA-stimulated, Amplex Red fluorescence (AID 1159); details: 45 min, higher = more signal, called active from +8 up or from −8 down; note: test concentration not given here
NADPH oxidase 2 (Homo sapiens), sequence (P04839 whole entry, looked up): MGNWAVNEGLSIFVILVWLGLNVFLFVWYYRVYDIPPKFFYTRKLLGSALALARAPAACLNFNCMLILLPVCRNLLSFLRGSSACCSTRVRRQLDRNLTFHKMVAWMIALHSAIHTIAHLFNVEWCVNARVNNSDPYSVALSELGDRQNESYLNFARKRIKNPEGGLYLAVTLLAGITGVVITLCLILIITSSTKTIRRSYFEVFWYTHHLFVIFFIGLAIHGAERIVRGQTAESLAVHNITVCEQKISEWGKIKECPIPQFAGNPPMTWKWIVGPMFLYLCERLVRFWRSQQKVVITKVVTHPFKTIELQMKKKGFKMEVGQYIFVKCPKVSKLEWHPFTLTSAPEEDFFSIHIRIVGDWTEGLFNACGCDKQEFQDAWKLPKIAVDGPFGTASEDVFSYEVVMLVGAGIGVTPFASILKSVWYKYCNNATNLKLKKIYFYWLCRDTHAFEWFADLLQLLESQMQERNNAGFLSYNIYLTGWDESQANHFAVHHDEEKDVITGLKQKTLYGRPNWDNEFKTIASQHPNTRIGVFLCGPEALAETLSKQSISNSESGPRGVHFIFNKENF

[9] = biological target: NADPH oxidase 4 (Homo sapiens) (UniProt Q9NPH5); test: NOX4-dependent H2O2 signal modulators, primary screen, NOX inhibitor project, cell-based, HEK293-NOX4, tetracycline-induced, Amplex Red fluorescence (AID 1160); details: 45 min, higher = more signal, called active from +8 up or from −8 down
NADPH oxidase 4 (Homo sapiens), sequence (Q9NPH5 whole entry, looked up): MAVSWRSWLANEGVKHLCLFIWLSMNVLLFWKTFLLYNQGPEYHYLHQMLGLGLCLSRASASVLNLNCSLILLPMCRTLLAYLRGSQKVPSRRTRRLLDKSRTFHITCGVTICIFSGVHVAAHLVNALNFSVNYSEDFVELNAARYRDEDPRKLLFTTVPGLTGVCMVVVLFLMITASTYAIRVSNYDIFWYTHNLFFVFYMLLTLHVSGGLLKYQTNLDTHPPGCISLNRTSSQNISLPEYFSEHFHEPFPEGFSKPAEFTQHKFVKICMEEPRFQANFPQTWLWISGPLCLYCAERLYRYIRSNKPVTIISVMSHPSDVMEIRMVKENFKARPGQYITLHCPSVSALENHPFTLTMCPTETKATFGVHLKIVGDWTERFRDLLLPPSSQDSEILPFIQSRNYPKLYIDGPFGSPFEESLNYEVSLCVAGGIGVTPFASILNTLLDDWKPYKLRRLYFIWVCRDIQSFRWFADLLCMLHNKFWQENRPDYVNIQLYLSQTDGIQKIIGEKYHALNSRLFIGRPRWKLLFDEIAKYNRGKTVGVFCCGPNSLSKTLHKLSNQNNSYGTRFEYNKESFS

[10] = biological target: NADPH oxidase 5 (Homo sapiens) (UniProt Q96PH1); test: NOX5-dependent H2O2 signal modulators, primary screen, NOX inhibitor project, cell-based, HEK293-NOX5, Amplex Red fluorescence (AID 1161); details: HEK293-NOX5, ionomycin, 45 min, higher = more signal
NADPH oxidase 5 (Homo sapiens), sequence (Q96PH1 whole entry, looked up): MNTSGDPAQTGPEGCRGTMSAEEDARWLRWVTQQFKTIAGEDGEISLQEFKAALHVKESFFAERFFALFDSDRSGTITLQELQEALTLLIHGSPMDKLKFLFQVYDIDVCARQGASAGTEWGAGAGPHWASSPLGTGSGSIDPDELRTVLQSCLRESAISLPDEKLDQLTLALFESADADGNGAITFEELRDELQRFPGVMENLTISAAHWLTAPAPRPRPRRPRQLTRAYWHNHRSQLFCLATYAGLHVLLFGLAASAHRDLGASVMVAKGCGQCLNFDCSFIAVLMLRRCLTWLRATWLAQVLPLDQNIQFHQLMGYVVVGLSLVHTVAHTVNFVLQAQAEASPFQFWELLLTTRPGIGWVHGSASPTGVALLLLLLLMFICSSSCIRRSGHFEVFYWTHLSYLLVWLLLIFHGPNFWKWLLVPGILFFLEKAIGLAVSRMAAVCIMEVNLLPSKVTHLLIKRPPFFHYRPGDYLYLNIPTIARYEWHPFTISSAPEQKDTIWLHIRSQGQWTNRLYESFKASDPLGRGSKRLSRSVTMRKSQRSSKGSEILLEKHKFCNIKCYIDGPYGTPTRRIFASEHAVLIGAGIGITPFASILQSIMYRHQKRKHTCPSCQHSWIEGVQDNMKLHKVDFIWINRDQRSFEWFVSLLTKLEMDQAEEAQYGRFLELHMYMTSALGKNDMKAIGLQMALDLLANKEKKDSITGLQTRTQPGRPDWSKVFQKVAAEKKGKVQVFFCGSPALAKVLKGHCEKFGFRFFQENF

[11] = A549 cell viability effects, profiling panel, calcein-AM fluorescence, 48 h, basal (AID 1162); details: higher = more signal; note: test concentration not given here
[12] = adipocyte viability effects, profiling panel, cell-based, 3T3-L1 adipocytes, calcein-AM fluorescence, 48 h, basal (AID 1163); details: 3T3-L1 adipocytes viability, higher = more signal; note: test concentration not given here
[13] = HepG2 cell viability effects, profiling panel, calcein-AM fluorescence, 48 h, basal (AID 1164); details: higher = more signal; note: test concentration not given here
[14] = MM1S cell viability effects, profiling panel, calcein-AM fluorescence, 48 h, basal (AID 1165); details: higher = more signal;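 note: viability of MM1S multiple myeloma cells under basal unstimulated conditions; test concentration not given here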
[15] = basal RPMI8226 viability, no added stimulus, profiling panel, cell-based, calcein-AM fluorescence, 48 h, PK04 Diversity Set (AID 1166); details: RPMI8226 myeloma viability, higher = more signal;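 note: cells grown under basal conditions without added stimulus; test concentration not given here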
[16] = basal HepG2 mitochondrial membrane potential changes, profiling panel, cell-based, JC-1 fluorescence, 24 h, 100 nL compound (AID 1167); details: higher = more signal; note: test concentration not given here
[17] = basal 3T3-L1 adipocyte mitochondrial potential changes, profiling panel, cell-based, JC-1 fluorescence, 3T3-L1 adipocytes, 24 h, 100 nL compound (AID 1168); details: JC-1 mitochondrial fluorescence, higher = more signal, called active from +8 up or from −8 down; note: test concentration not given here
[18] = basal RPMI8226 mitochondrial membrane potential changes, profiling panel, cell-based, JC-1 fluorescence, 24 h, 100 nL compound (AID 1169); details: RPMI8226 myeloma, JC-1 mitochondrial potential fluorescence, higher = more signal; note: test concentration not given here
[19] = basal MM1S mitochondrial membrane potential changes, profiling panel, cell-based, JC-1 fluorescence, 24 h, 100 nL compound (AID 1170); details: higher = more signal; note: test concentration not given here
[20] = A549 lung cancer cell viability effects, profiling panel, resazurin fluorescence, 24 h, PK04 Diversity Set (AID 1171); details: higher = more signal, called active from +8 up or from −8 down; note: test concentration not given here

C=CC[C@]1(C(=O)N2CCCCC2)N=C(c2ccc(OCCCO)cc2)O[C@H]1c1ccccc1
z-score [1]: 0.573 (inactive) | composite z-score [2]: 0.629 | z-score [3]: 18.8 (active) | z-score [4]: 3.99 (inactive) | z-score [5]: 1.61 (inactive) | z-score [6]: 1.11 (inactive) | z-score [7]: -0.232 | z-score [8]: 0.186 (inactive) | z-score [9]: -0.0137 (inactive) | z-score [10]: -1.71 | z-score [11]: 0.396 | z-score [12]: 0.0234 | z-score [13]: -0.426 | z-score [14]: -2.35 | z-score [15]: -1.35 | z-score [16]: 0.53 | z-score [17]: -0.0613 (inactive) | z-score [18]: -1.16 | z-score [19]: 0.447 | z-score [20]: 2.72 (inactive)

COc1ccc([Si](C)(C)[C@H]2[C@H](CCO)O[C@@]3(C(=O)N(Cc4ccc(N5C(=O)COc6ccccc65)cc4)c4ccccc43)[C@@H]2C)cc1
z-score [1]: -0.609 (inactive) | composite z-score [2]: -0.0094 | z-score [3]: 5 (inactive) | z-score [4]: 2.39 (inactive) | z-score [5]: -0.645 (inactive) | z-score [6]: 1.41 (inactive) | z-score [7]: 0.328 | z-score [8]: -0.916 (inactive) | z-score [9]: 1.3 (inactive) | z-score [10]: 2 | z-score [11]: -0.525 | z-score [12]: 0.0432 | z-score [13]: -3.14 | z-score [14]: -2.36 | z-score [15]: -4.33 | z-score [16]: -0.509 | z-score [17]: 1.36 (inactive) | z-score [18]: -1.07 | z-score [19]: -2.12 | z-score [20]: -2.35 (inactive)

COc1ccc(C(=O)Nc2ccc(CN3C(=O)[C@@]4(O[C@@H](CCO)[C@H]([Si](C)(C)c5ccc(OC)cc5)[C@H]4C)c4ccccc43)cc2)cc1
z-score [1]: -1.11 (inactive) | composite z-score [2]: 0.155 | z-score [3]: 25.1 (active) | z-score [4]: 13.2 (active) | z-score [5]: 1.6 (inactive) | z-score [6]: 1.75 (inactive) | z-score [7]: -0.483 | z-score [8]: -6.53 (inactive) | z-score [9]: -2.48 (inactive) | z-score [10]: -0.954 | z-score [11]: -4.06 | z-score [12]: -0.736 | z-score [13]: -4.64 | z-score [14]: -2.64 | z-score [15]: -4.32 | z-score [16]: -2.53 | z-score [17]: 1.16 (inactive) | z-score [18]: -1.12 | z-score [19]: -2.2 | z-score [20]: -3.84 (inactive)

CC(C)(C)OC(=O)CC[C@]1(C(=O)O)N=C(c2ccc(OCCCO)cc2)O[C@H]1c1ccccc1N=[N+]=[N-]
z-score [1]: 0.234 (inactive) | composite z-score [2]: 1.58 | z-score [3]: 32.9 (active) | z-score [4]: 28.4 (active) | z-score [5]: 0.912 (inactive) | z-score [6]: 6.45 (inactive) | z-score [7]: -0.466 | z-score [8]: 0.7 (inactive) | z-score [9]: 1.14 (inactive) | z-score [10]: 1.31 | z-score [11]: 0.559 | z-score [12]: -0.598 | z-score [13]: 0.331 | z-score [14]: -0.128 | z-score [15]: -0.24 | z-score [16]: -2.45 | z-score [17]: 0.328 (inactive) | z-score [18]: -0.506 | z-score [19]: -0.589 | z-score [20]: 0.0553 (inactive)

CN1C(=O)C2C=CC(C(O)c3ccccc3)N(Nc3ccccc3)C2C1=O (stereo not given)
z-score [1]: -1.78 (inactive) | composite z-score [2]: 0.242 | z-score [3]: 0.0961 (inactive) | z-score [4]: 1.31 (inactive) | z-score [5]: 0.595 (inactive) | z-score [6]: 0.974 (inactive) | z-score [7]: -1.1 | z-score [8]: -1.67 (inactive) | z-score [9]: -3.82 (inactive) | z-score [10]: -3.23 | z-score [11]: -1.3 | z-score [12]: -0.559 | z-score [13]: -0.761 | z-score [14]: -1.4 | z-score [15]: 0.362 | z-score [16]: -1.69 | z-score [17]: -0.441 (inactive) | z-score [18]: 0.636 | z-score [19]: -0.207 | z-score [20]: -1.26 (inactive)

COc1ccc(C(=O)Nc2ccc(CN3C(=O)[C@@]4(O[C@@H](CCn5cc([C@H](O)c6ccccc6)nn5)[C@H]([Si](C)(C)c5ccc(OC)cc5)[C@H]4C)c4ccccc43)cc2)cc1
z-score [1]: -0.203 (inactive) | composite z-score [2]: 0.191 | z-score [3]: 19.8 (active) | z-score [4]: 5.6 (inactive) | z-score [5]: 2.08 (inactive) | z-score [6]: 1.43 (inactive) | z-score [7]: 0.134 | z-score [8]: 0.295 (inactive) | z-score [9]: 0.709 (inactive) | z-score [10]: 2.2 | z-score [11]: -0.443 | z-score [12]: -0.196 | z-score [13]: -4.62 | z-score [14]: -2.72 | z-score [15]: -3.02 | z-score [16]: 1.73 | z-score [17]: 1.17 (inactive) | z-score [18]: -1.1 | z-score [19]: -2.26 | z-score [20]: -1.15 (inactive)

COc1ccc(C#Cc2ccc3c(c2)[C@]2(C(=O)N3)[C@H](c3ccccc3OCCO)N3[C@H](c4ccccc4)[C@H](c4ccccc4)OC(=O)[C@H]3[C@@H]2C(=O)O)cc1
z-score [1]: -0.181 (inactive) | composite z-score [2]: 1.27 | z-score [3]: 0.123 (inactive) | z-score [4]: 0.267 (inactive) | z-score [5]: -5.14 (inactive) | z-score [6]: -0.867 (inactive) | z-score [7]: 0.25 | z-score [8]: 0.441 (inactive) | z-score [9]: -1.36 (inactive) | z-score [10]: -0.669 | z-score [11]: 0.1 | z-score [12]: 0.143 | z-score [13]: -2.53 | z-score [14]: -3.32 | z-score [15]: -4.18 | z-score [16]: -3.62 | z-score [17]: 2.54 (inactive) | z-score [18]: -0.93 | z-score [19]: -1.9 | z-score [20]: 0.206 (inactive)

COc1ccc([Si](C)(C)[C@@H]2[C@@H](CC(=O)N3Cc4ccccc4C[C@H]3CO)O[C@]3(C(=O)N(C)c4c(Br)cc(C)cc43)[C@H]2C)cc1
z-score [1]: 0.0945 (inactive) | composite z-score [2]: 0.297 | z-score [3]: 9.71 (active) | z-score [4]: 2.3 (inactive) | z-score [5]: 0.392 (inactive) | z-score [6]: 1.9 (inactive) | z-score [7]: 2.09 | z-score [8]: 0.0136 (inactive) | z-score [9]: 0.0254 (inactive) | z-score [10]: -0.0526 | z-score [11]: -0.721 | z-score [12]: 0.181 | z-score [13]: -3.73 | z-score [14]: -2.66 | z-score [15]: -4.35 | z-score [16]: 0.634 | z-score [17]: 0.596 (inactive) | z-score [18]: -0.976 | z-score [19]: -2.23 | z-score [20]: -1.18 (inactive)

CS(=O)(=O)CCOC(=O)C1=CC(CCCO)=CC(c2ccc(CN3CCCC3)cc2)N(Cc2cc3c(cc2Br)OCO3)C=C1C(=O)OCCS(C)(=O)=O (stereo not given)
z-score [1]: -0.357 (inactive) | composite z-score [2]: 0.485 | z-score [3]: 0.246 (inactive) | z-score [4]: -0.211 (inactive) | z-score [5]: 1.14 (inactive) | z-score [6]: 0.111 (inactive) | z-score [7]: -0.606 | z-score [8]: 2.54 (inactive) | z-score [9]: 0.524 (inactive) | z-score [10]: 0.597 | z-score [11]: 1.94 | z-score [12]: -0.0958 | z-score [13]: -0.0078 | z-score [14]: -0.315 | z-score [15]: 0.0614 | z-score [16]: 3.02 | z-score [17]: 0.771 (inactive) | z-score [18]: 0.00988 | z-score [19]: 1.29 | z-score [20]: 0.778 (inactive)
